Measurements from PubChem BioAssay.
Activity calls are given as the source filed them. Unless noted, the rule behind the calls is not given here.

How the values were obtained:
[1] = test system: Wnt5a (protein binding on small-molecule microarray); test: small molecules binding Wnt5a protein – biophysical, small-molecule microarray, 635/667 nm fluorescence, primary screen (AID 1142); settings: 635 nm fluorescence, higher = more signal;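 note: fluorescence read at 667 nm with signal to noise per printed feature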
[2] = ATP-based viability of Huh7 replicon cells – cell-based, CellTiter-Glo luminescence, basal, 48 h, cytotoxicity control for HCV replication inhibitor project, primary screen (AID 1143); settings: higher = more signal, called active from +8 up or from −8 down;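 note: Huh7 hepatoma cells carrying a hepatitis C replication reporter with no stimulus; test concentration not given here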
[3] = Pseudomonas biofilm growth suppression – PAO1 strain, BacTiter-Glo luminescence, LB-PBS, primary screen (AID 1144); settings: P. aeruginosa PAO1 biofilm, 12 h, higher = more signal
[4] = basal CRE-LacZ reporter activity in PC12 – cell-based, unstimulated, primary screen (AID 1145); settings: no forskolin, luminescence, 4.5 h, higher = more signal, called active from +8 up or from −8 down
[5] = forskolin-driven CRE-LacZ activity in PC12 – cell-based, CRE-LacZ reporter, forskolin-stimulated, primary screen (AID 1146); settings: luminescence, 4.5 h, higher = more signal, called active from +8 up or from −8 down;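 note: PC12 cells with 6xCRE LacZ reporter stimulated by forskolin 10 µM; beta-galactosidase reporter signal reflecting CREB driven transcription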
[6] = molecular target: Streptavidin (Streptomyces avidinii) (UniProt P22629); test: compounds binding control protein streptavidin – biophysical, small-molecule microarray, 635/667 nm fluorescence, artefact control for SMM compound annotation, primary screen (AID 1147); settings: higher = more signal;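 note: signal reflects streptavidin binding to arrayed compounds as a control protein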
[7] = probe aInhba binding on compound microarray – biochemical, small-molecule microarray, 635/667 nm fluorescence, primary screen (AID 1148); settings: higher = more signal;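 note: score merges 667nm spot fluorescence with signal-to-noise for antibody binding to printed compounds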
Torsin-1A (Homo sapiens) [8] = molecular target: Torsin-1A (Homo sapiens) (UniProt O14656); test: TOR1A wild-type binding on microarray – cell lysate, small-molecule microarray, lysate, 635/667 nm, primary screen (AID 1149); settings: COS7 hTOR1A-WT lysate, 635 nm fluorescence, higher = more signal
Torsin-1A (Homo sapiens) [9] = molecular target: Torsin-1A (Homo sapiens) (UniProt O14656); test: torsin A mutant lysate binding on microarrays – cell lysate, small-molecule microarray, COS7 lysate, 635/667 nm fluorescence, primary screen (AID 1150); settings: COS7 hTOR1A mutant lysate, 635 nm fluorescence, higher = more signal;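 note: score pools 667 nm emission and signal to noise measuring lysate protein binding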
[10] = test system: Sonic hedgehog protein (Shh); test: Sonic hedgehog microarray binding compounds – biochemical, small-molecule microarray, 635/667 nm fluorescence, primary screen (AID 1151); settings: 635 nm fluorescence, higher = more signal;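 note: Shh protein binding to compounds spotted on small-molecule microarray slides; score combines spot fluorescence intensity with signal-to-noise across triplicate slides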

Sequence of Torsin-1A (Homo sapiens) (O14656 whole entry, looked up): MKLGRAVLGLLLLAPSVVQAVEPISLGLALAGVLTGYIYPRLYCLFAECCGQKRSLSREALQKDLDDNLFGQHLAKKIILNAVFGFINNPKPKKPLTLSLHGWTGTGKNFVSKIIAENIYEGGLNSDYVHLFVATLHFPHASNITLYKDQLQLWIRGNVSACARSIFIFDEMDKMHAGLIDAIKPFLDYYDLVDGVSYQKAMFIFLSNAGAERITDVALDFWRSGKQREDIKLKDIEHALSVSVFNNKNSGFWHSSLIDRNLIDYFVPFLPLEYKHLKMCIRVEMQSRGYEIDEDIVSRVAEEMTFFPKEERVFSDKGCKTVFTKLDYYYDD
Sequence of Streptavidin (Streptomyces avidinii) (P22629 whole entry, looked up): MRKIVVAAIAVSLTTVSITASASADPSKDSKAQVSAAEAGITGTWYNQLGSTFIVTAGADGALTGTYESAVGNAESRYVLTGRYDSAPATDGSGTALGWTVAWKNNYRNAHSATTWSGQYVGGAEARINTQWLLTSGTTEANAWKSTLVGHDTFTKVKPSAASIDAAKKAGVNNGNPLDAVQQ

SMILES | composite z-score [1] | z-score [2] | z-score [3] | z-score [4] | z-score [5] | composite z-score [6] | composite z-score [7] | composite z-score (Torsin-1A (Homo sapiens) [8]) | composite z-score (Torsin-1A (Homo sapiens) [9]) | composite z-score [10]
CCCC[C@@H](O)C1=C(COC)C[C@H]2C(=O)N(C)C(=O)[C@H]2[C@H]1CO | 0.0849 | -1.61 (inactive) | -1.55 (inactive) | -0.0581 (inactive) | -1.18 (inactive) | 0.45 | -0.128 | 0.32 | 0.227 | 0.882
[N-]=[N+]=NCc1ccccc1[C@@H]1OC(c2ccc(OCCCO)cc2)=N[C@]1(CCS(=O)(=O)c1ccccc1)C(=O)O | 0.132 | 0.0514 (inactive) | -0.127 (inactive) | 1.06 (inactive) | -0.0084 (inactive) | 0.659 | -0.0589 | 0.134 | 1.09 | -1.42
CC(C)C[C@@H]1NC(=O)[C@@H]2C[C@H](C(=O)NCCCCCCN)[C@H](c3cccc(OCCO)c3)N2C1=O | 0.0254 | -0.214 (inactive) | -1.74 (inactive) | -0.675 (inactive) | 0.348 (inactive) | 0.919 | 0.747 | 0.255 | 1.73 | 2
C=CC[C@@H](OC(=O)Nc1ccc(SC)cc1)c1ccc(O)c(F)c1 | 0.175 | -0.77 (inactive) | -1.57 (inactive) | 9.49 (active) | 3.13 (inactive) | -0.192 | -0.0468 | 0.26 | 0.163 | 1.87
C=CC[C@@H](OC(=O)Nc1ccc(OC)cc1)c1ccc(O)c(F)c1 | -0.115 | -4.67 (inactive) | -0.933 (inactive) | 2.26 (inactive) | 10.1 (active) | -0.716 | -0.106 | -0.0579 | 0.327 | 0.174
CCOC(=O)C=Cc1cccc(C)c1O | -0.0909 | -4.73 (inactive) | -1.02 (inactive) | 0.472 (inactive) | -0.631 (inactive) | -0.259 | -0.0375 | 0.299 | 0.777 | 0.219
O=C1C[C@]2(c3ccc([N+](=O)[O-])cc3)C(=O)N(C3CC3)c3cc(CO)ccc3[C@H]2N1CC12CC3CC(CC(C3)C1)C2 | -0.178 | -2.19 (inactive) | 0.332 (inactive) | -0.179 (inactive) | 1.23 (inactive) | -0.368 | -0.0403 | -1.26 | 0.228 | -0.7
C=C(C(=O)CC[C@H](OC(=O)c1ccccc1-c1ccccc1C(=O)O)c1cccc(OCCO)c1)C(C)C | -0.103 | -0.208 (inactive) | -0.125 (inactive) | 0.102 (inactive) | 3.19 (inactive) | -0.186 | -0.0719 | -0.492 | -0.0541 | 0.432
CCCC[C@@H](O)C1=C(COC)C[C@H]2C(=O)N(Cc3ccccc3)C(=O)[C@H]2[C@H]1CO | 0.0314 | -0.168 (inactive) | 0.102 (inactive) | 0.216 (inactive) | -0.566 (inactive) | -0.0045 | -0.204 | 0.707 | 0.69 | 1.02
COCCCNC(=O)[C@@]1(CCC(=O)OC(C)(C)C)N=C(c2ccc(OCCCO)cc2)O[C@H]1c1ccccc1N=[N+]=[N-] | 0.573 | -0.61 (inactive) | 0.199 (inactive) | 0.456 (inactive) | -1.71 (inactive) | 2.07 | 0.545 | 0.786 | 1.04 | -0.341
